{"source": "paper PMC11062922", "about": "(Nature Chemical Biology, 2023)", "set-up_in_all_cases": "species or system human, MV4-11 + K-562 + COLO205 + SK-N-BE2 + OVCAR-8", "key": {"CSK": {"test_system": "CSK", "settings": "read-out: apparent Kd, n = 1"}, "EPHA1": {"test_system": "EPHA1", "settings": "read-out: apparent Kd, n = 1"}, "EPHB3": {"test_system": "EPHB3", "settings": "read-out: apparent Kd, n = 1"}, "LYN": {"test_system": "LYN", "settings": "read-out: apparent Kd, n = 1"}, "MTOR": {"test_system": "MTOR", "settings": "read-out: apparent Kd, n = 1"}, "PRKG1": {"test_system": "PRKG1", "settings": "read-out: apparent Kd, n = 1"}, "AXL": {"test_system": "AXL", "settings": "read-out: apparent Kd, n = 1"}, "CDC42BPA": {"test_system": "CDC42BPA", "settings": "read-out: apparent Kd; compound concentrations: 100 nM and 1000 nM (sheet 'Samples'), CATDS: 3.9597453798327397E-3; n = 1"}, "CDC42BPG": {"test_system": "CDC42BPG", "settings": "read-out: apparent Kd; compound concentrations: 100 nM and 1000 nM (sheet 'Samples'), CATDS: 5.4078712502347798E-3; n = 1"}, "CDK2": {"test_system": "CDK2", "settings": "read-out: apparent Kd; compound concentrations: 100 nM and 1000 nM (sheet 'Samples'), CATDS: 5.1697348126272004E-3; n = 1"}, "CDK5": {"test_system": "CDK5", "settings": "read-out: apparent Kd; compound concentrations: 100 nM and 1000 nM (sheet 'Samples'), CATDS: 4.5442394594478004E-3; n = 1"}, "CDK9": {"test_system": "CDK9", "settings": "read-out: apparent Kd; compound concentrations: 100 nM and 1000 nM (sheet 'Samples'), CATDS: 4.5836362442514197E-3; n = 1"}, "PIK3CG": {"test_system": "PIK3CG", "settings": "read-out: apparent Kd, n = 1"}, "ROCK1": {"test_system": "ROCK1", "settings": "read-out: apparent Kd; compound concentrations: 100 nM and 1000 nM (sheet 'Samples'), CATDS: 4.4818399275614899E-3; n = 1"}, "TTK": {"test_system": "TTK", "settings": "read-out: apparent Kd; compound concentrations: 100 nM and 1000 nM (sheet 'Samples'), CATDS: 3.8760622756019202E-3; n = 1"}, "ULK1": {"test_system": "ULK1", "settings": "read-out: apparent Kd, n = 1"}, "RIPK2": {"test_system": "RIPK2", "settings": "read-out: apparent Kd; compound concentrations:100 nM and 1000 nM (sheet 'Samples'); n = 1"}, "[1]": {"settings": "compound concentrations:100 nM and 1000 nM (sheet 'Samples')"}}, "note": "Like-named read-outs stand apart in the source and are kept apart here."}
{"smiles": "Cc1ccc2c(-c3ccncc3)c(-c3ccc(F)cc3)nn2c1.Cl", "note": "[GW461484A]", "values": [{"measurement": "potency estimated from few doses", "setting": "CSK; [1]", "result": 893, "unit": "nM"}, {"measurement": "potency estimated from few doses", "setting": "EPHA1; [1]", "result": 643, "unit": "nM"}, {"measurement": "potency estimated from few doses", "setting": "EPHB3; [1]", "result": 1960, "unit": "nM"}, {"measurement": "potency estimated from few doses", "setting": "LYN; [1]", "result": 1010, "unit": "nM"}, {"measurement": "potency estimated from few doses", "setting": "MTOR; [1]", "result": 571, "unit": "nM"}]}
{"smiles": "CCn1c(-c2nonc2N)nc2c(C#CC(C)(C)O)nc(OCCNC)cc21.Cl", "note": "[GSK949675A]", "values": [{"measurement": "potency estimated from few doses", "setting": "PRKG1; [1]", "result": 1370, "unit": "nM"}]}
{"smiles": "Cn1ncc2c(N)ncnc21", "note": "[SKF-18267]", "values": [{"measurement": "potency estimated from few doses", "setting": "AXL; compound concentrations: 100 nM and 1000 nM (sheet 'Samples'), CATDS: 4.1647880989247304E-3", "result": 1210, "unit": "nM"}, {"measurement": "potency estimated from few doses", "setting": "CDC42BPA", "result": 1370, "unit": "nM"}, {"measurement": "potency estimated from few doses", "setting": "CDC42BPG", "result": 700, "unit": "nM"}, {"measurement": "potency estimated from few doses", "setting": "CDK2", "result": 762, "unit": "nM"}, {"measurement": "potency estimated from few doses", "setting": "CDK5", "result": 993, "unit": "nM"}, {"measurement": "potency estimated from few doses", "setting": "CDK9", "result": 974, "unit": "nM"}, {"measurement": "potency estimated from few doses", "setting": "CSK; compound concentrations: 100 nM and 1000 nM (sheet 'Samples'), CATDS: 4.6419413759929496E-3", "result": 948, "unit": "nM"}, {"measurement": "potency estimated from few doses", "setting": "EPHA1; compound concentrations: 100 nM and 1000 nM (sheet 'Samples'), CATDS: 6.5055673029188101E-3", "result": 506, "unit": "nM"}, {"measurement": "potency estimated from few doses", "setting": "EPHB3; compound concentrations: 100 nM and 1000 nM (sheet 'Samples'), CATDS: 3.3263666790724102E-3", "result": 2290, "unit": "nM"}, {"measurement": "potency estimated from few doses", "setting": "LYN; compound concentrations: 100 nM and 1000 nM (sheet 'Samples'), CATDS: 5.9641678427723097E-3", "result": 586, "unit": "nM"}, {"measurement": "potency estimated from few doses", "setting": "MTOR; compound concentrations: 100 nM and 1000 nM (sheet 'Samples'), CATDS: 1.26439105920185E-2", "result": 192, "unit": "nM"}, {"measurement": "potency estimated from few doses", "setting": "PIK3CG; compound concentrations: 100 nM and 1000 nM (sheet 'Samples'), CATDS: 9.5970287600273298E-3", "result": 280, "unit": "nM"}, {"measurement": "potency estimated from few doses", "setting": "PRKG1; compound concentrations: 100 nM and 1000 nM (sheet 'Samples'), CATDS: 4.7487342618258797E-3", "result": 904, "unit": "nM"}, {"measurement": "potency estimated from few doses", "setting": "ROCK1", "result": 1020, "unit": "nM"}, {"measurement": "potency estimated from few doses", "setting": "TTK", "result": 1450, "unit": "nM"}, {"measurement": "potency estimated from few doses", "setting": "ULK1; compound concentrations: 100 nM and 1000 nM (sheet 'Samples'), CATDS: 3.78452040785661E-3", "result": 1550, "unit": "nM"}]}
{"smiles": "CCn1c(-c2nonc2N)nc2c(C#CC(C)(C)O)nc(OC[C@@H](N)c3ccccc3)cc21", "note": "[GSK938890A]", "values": [{"measurement": "potency estimated from few doses", "setting": "PRKG1; compound concentrations: 100 nM and 1000 nM (sheet 'Samples'), CATDS: 5.6529109044468798E-2", "result": 866, "unit": "nM"}]}
{"smiles": "O=C1NC(=O)C(N2CCc3ccccc32)=C1c1ccccc1Cl", "note": "[SB-373598]", "values": [{"measurement": "potency estimated from few doses", "setting": "AXL; [1]", "result": 775, "unit": "nM"}, {"measurement": "potency estimated from few doses", "setting": "CSK; [1]", "result": 273, "unit": "nM"}, {"measurement": "potency estimated from few doses", "setting": "EPHA1; [1]", "result": 207, "unit": "nM"}, {"measurement": "potency estimated from few doses", "setting": "EPHB3; [1]", "result": 549, "unit": "nM"}, {"measurement": "potency estimated from few doses", "setting": "LYN; [1]", "result": 210, "unit": "nM"}, {"measurement": "potency estimated from few doses", "setting": "MTOR; [1]", "result": 461, "unit": "nM"}, {"measurement": "potency estimated from few doses", "setting": "PIK3CG; [1]", "result": 1110, "unit": "nM"}, {"measurement": "potency estimated from few doses", "setting": "RIPK2", "result": 273, "unit": "nM"}, {"measurement": "potency estimated from few doses", "setting": "ULK1; [1]", "result": 305, "unit": "nM"}]}
